Experimental findings from PubChem BioAssay are described below.

The nature of assay [1]: reducers of endogenous Her2 protein level, primary screen, SKBR3 breast tumor cells, AlphaScreen, ATP viability (AID 461;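 active means Her2 level under about 52% in both replicate screens, with viability over 70% of control, limit read from the data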;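 on Her2 level: lower value means less Her2 protein in the cells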;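 on viability: percent of carrier control wells set as 100% viability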). The note with it: 18-24 h, measured here: SKBR3 viability, ATP luminescence, at 10 µM. (Bead proximity is the source of the signal in Alpha formats.)
The target in assay [2] is Receptor tyrosine-protein kinase erbB-2 (Homo sapiens) (UniProt P04626). The assay is described as above. The note with it: 18-24 h, at 10 µM, stronger effect = lower value.
The nature of assay [3]: SK-BR-3 cell growth inhibitors, pilot screen, 24 h, human (AID 572;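 active means viability at or below 10% of carrier control in both of two separate runs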;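 further: compound exposure lasted between 18 and 24 h rather than exactly 24 h; 100% = carrier-treated control wells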). The conditions noted are these: SK-BR-3 viability, CellTiter-Glo luminescence, at 10 µM, stronger effect = lower value. For orientation: ATP-based viability assays read luminescence as a measure of living cells.
A short description of assay [4]: HUVEC growth inhibition – cell-based, human, primary screen (AID 575;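 active means viability at or below 30% in both replicate assays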;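 further: 100% = median of untreated cell wells with 0.1% DMSO on each plate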). The conditions noted are these: HUVEC proliferation, CellTiter-Glo luminescence, 72 h; at 10 µM; stronger effect = lower value.
Assay [5] can be described thus: growth inhibitors of H69AR lung tumor, primary screen, human, duplicate replicates (AID 580;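 active means viability at or under a set limit in both replicates, limit being median viability minus 3 SD, cut at about 48% in these data, passing the limit was not always enough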;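 further: 100% = mean luminescence of untreated wells and 0% = no signal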). The conditions noted are these: H69AR lung tumor cells viability, ATP luminescence, 72 h; at 10 µM; stronger effect = lower value.
A short description of assay [6]: reversal of MRP1-mediated doxorubicin resistance, pilot screen, H69AR cells, doxorubicin co-treatment (AID 601;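 active means viability loss from added drug above about 55%, and viability with drug at most 40%, in both replicates, limit read from the data, passing the limit was not always enough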). The conditions noted are these: CellTiter-Glo, 72 h, at 10 µM; for differential viability (reversal): stronger effect = higher value.
The nature of assay [7]: 384-well plate pilot, post-Golgi transport modulator project, inhibition of yeast transport mutant growth (AID 636; in the data active means inhibition above about 31%). The conditions noted are these: absorbance 615 nm, about 18 h, stronger effect = higher value.
Assay [8] can be described thus: growth suppression of yeast trafficking mutant, preliminary HTS, modulators of trafficking downstream of Golgi apparatus project, 1536-format plate, OD 615 nm (AID 637; in the data active means inhibition above about 30%). The note with it: yeast transport mutant growth, absorbance 615 nm, 18 h; stronger effect = higher value.
The nature of assay [9]: OD615 S. cerevisiae growth inhibition, permissive medium, pilot counter-assay, permissive growth control for S. cerevisiae lifespan shortening project (AID 705;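 active means growth inhibition above 25% in both replicates, a cutoff set 3 SD above the mean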). The conditions noted are these: OD615, 24 h, at 10 µM, stronger effect = higher value.
Assay [10] in a line: Restrictive medium S. cerevisiae growth inhibition, OD615, pilot screen of yeast lifespan reduction project, restrictive growth control (AID 706;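 active means growth inhibition above a set limit, 3 SD over mean compound inhibition, in both replicates, cut at about 43% in these data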;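 further: modified DeaD lifespan yeast strain shifted to restrictive glucose medium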). The conditions noted are these: OD615, 48 h, at 10 µM, stronger effect = higher value.
A short description of assay [11]: viability gain of MRP-1-high H69AR cells under doxorubicin, pilot screen, MRP-1 activator project, CellTiter-Glo, duplicate (AID 807).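 Further: compound pretreatment 18-22 h then 72 h combined with doxorubicin; 0% = doxorubicin alone and 100% = vehicle without doxorubicin.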 The note with it: H69AR viability with doxorubicin, CellTiter-Glo luminescence; at 10 µM; stronger effect = higher value.
Assay [12] in a line: growth suppression of beta-catenin knockout HCT116, pilot screen, human colon tumor cells (AID 823;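 active means cell viability at or below a set limit in both duplicate runs, the limit being the all-compound median minus 4 SD, cut at about 23% in these data, passing the limit was not always enough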;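 further: 0% = wells killed by 20 µM Hyamine and 100% = untreated DMSO cell wells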). The note with it: CellTiter-Glo, 60 h, at 10 µM, stronger effect = lower value.
A short description of assay [13]: growth suppression of PTEN-deleted HCT116, pilot screen, cell-based, HCT116 clonal line, CellTiter-Glo (AID 824;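 active means viability at or below 27.92% in each of two runs, the all-compound median minus 4 SD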;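 further: 0% = 20 µM Hyamine control and 100% = vehicle cell control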). The conditions noted are these: 60 h, at 10 µM, stronger effect = lower value.
The nature of assay [14]: inhibitors of the yeast RAM network, pilot screen, dse1pr::URA3 reporter, 5-FOA selection (AID 869;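 active means inhibition over a set limit, the all-compound mean plus 3 SD, in both replicate runs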;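 further: 0% = DMSO wells with no growth and 100% = 10 µM 1-NA-PP1 with full growth; RAM network block rescues cells from 5-FOA so hits raise OD615 growth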). The conditions noted are these: S. cerevisiae dse1pr::URA3 5-FOA growth, OD615, 2 d; at 10 µM; stronger effect = higher value; strain carries analog-sensitive mutant Cbk1 kinase.
Assay [15] is described as follows: RAM signaling pathway blockade in yeast – S. cerevisiae, Pdr1DBD-CYC8 efflux-inhibited sensitized strain, primary screen (AID 1298;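 active means RAM network inhibition above 8.4% in each of two replicates, 3 SD over the compound average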;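 further: 0% = DMSO untreated cells without growth and 100% = 10 µM 1-NA-PP1 full growth; higher means more yeast growth rescued from 5-FOA killing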). The conditions noted are these: S. cerevisiae cbk1-as DSE1-URA3 strain, 5-FOA growth OD615, 2 d; at 50 µM; stronger effect = higher value.
Setting [16] is: H69AR cells + 2 uM doxorubicin, measured here: viability with 2 uM doxorubicin, stronger effect = lower value.
Where [17] appears, read: H69AR cells, compound alone cytotoxicity.

Records with an inconclusive call do not appear. The source made the active and inactive calls.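 How the source made its calls, unless noted: active means viability increase at or above a cutoff of the median across tested compounds plus 3 SD (cut at about 8.5% in these data, passing the limit was not always enough); inconclusive means some gains above the cutoff, reason not given; inactive means the rest.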

Sequence of Receptor tyrosine-protein kinase erbB-2 (Homo sapiens) (P04626 whole entry, looked up): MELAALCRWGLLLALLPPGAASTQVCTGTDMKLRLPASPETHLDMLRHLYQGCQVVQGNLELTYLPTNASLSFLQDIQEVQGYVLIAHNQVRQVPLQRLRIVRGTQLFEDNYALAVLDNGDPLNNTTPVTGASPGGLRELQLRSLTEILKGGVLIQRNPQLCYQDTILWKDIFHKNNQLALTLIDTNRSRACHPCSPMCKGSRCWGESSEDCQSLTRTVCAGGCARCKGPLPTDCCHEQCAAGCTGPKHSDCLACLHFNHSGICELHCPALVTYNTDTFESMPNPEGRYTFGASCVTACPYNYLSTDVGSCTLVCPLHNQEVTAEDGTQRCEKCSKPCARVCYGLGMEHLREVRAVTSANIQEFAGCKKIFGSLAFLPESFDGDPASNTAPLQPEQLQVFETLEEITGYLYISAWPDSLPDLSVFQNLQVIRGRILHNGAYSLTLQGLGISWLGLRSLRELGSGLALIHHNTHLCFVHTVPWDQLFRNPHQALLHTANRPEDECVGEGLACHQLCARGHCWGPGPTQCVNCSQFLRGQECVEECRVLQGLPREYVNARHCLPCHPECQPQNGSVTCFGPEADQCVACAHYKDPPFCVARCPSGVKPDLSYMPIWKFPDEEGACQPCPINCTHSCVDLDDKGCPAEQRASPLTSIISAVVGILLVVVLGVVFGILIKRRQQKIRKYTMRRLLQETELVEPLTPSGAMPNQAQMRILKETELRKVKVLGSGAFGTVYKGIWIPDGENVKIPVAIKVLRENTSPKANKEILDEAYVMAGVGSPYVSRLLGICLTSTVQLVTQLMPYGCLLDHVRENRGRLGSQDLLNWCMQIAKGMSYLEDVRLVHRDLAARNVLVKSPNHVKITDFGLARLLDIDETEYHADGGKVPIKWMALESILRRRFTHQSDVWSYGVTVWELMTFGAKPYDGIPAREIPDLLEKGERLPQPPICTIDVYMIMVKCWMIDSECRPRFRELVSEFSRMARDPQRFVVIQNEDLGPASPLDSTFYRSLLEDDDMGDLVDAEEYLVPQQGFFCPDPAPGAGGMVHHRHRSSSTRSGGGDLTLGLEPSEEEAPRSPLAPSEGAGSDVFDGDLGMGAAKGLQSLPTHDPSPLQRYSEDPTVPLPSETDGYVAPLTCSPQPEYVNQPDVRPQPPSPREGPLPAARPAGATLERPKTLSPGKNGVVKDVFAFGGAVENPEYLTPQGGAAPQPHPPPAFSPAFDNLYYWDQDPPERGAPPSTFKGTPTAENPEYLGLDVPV

For the molecule `Cn1nnnc1SCC(=O)Nc1ccccc1-c1ccccc1`, the viability was 100% in assay [1]; 100% (inactive) in [3]; 99% (inactive) in assay [4]; 91.2% (inactive) in assay [5]; 81.6% in assay [6] (setting [16]); 91.2% in assay [6] (setting [17]). Further, the figures for the viability in assay [12] and in assay [13] were 97.4% (inactive) and 90% (inactive), respectively. In addition, the Her2 level in assay [2] is 110% (inactive). In assay [6] (H69AR cells + 2 uM doxorubicin), the differential viability (reversal) is 9.64% (inactive). Further, the inhibition was -2.44% (inactive) in assay [7], -1.33% (inactive) in [8] and 0.31% (inactive) in [14]. Besides, the growth inhibition was -19.3% (inactive) in assay [9] and -10.2% (inactive) in assay [10]. In [11], the viability increase is -0.09% (inactive). Further, in [15], the RAM network inhibition was 0.77% (inactive).

With `CCOc1ccc(NC(=O)CN2C(=O)C3CCCN3C2=O)cc1` (stereo not given), the viability in [1] is 85%; in assay [3], 85% (inactive); in assay [4] it was 94.6% (inactive); in [5], 101% (inactive); in [6] (setting [16]) it was 97.5%; in assay [6] (setting [17]), 101%. For the same molecule, the viability in [12] is 102% (inactive); in [13] it was 97.1% (inactive). Further, the Her2 level in assay [2] was 106% (inactive). Besides, the differential viability (reversal) in [6] (H69AR cells + 2 uM doxorubicin) was 3.86% (inactive). For the same molecule, the inhibition in assay [7] was -2.53% (inactive); in [8], 3.67% (inactive); in [14], -0.315% (inactive). The growth inhibition in assay [9] is -4.76% (inactive); in [10], -13.8% (inactive). In addition, the viability increase in [11] was -0.9% (inactive). The RAM network inhibition in [15] is 2.93% (inactive).

Consider `c1ccc(C(Cc2nc(-c3ccccn3)no2)c2ccccc2)cc1`, for which the viability was 96% in assay [1]; 96% (inactive) in [3]; 92.8% (inactive) in [4]; 95.2% (inactive) in assay [5]; 107% in assay [6] (setting [16]); 95.2% in [6] (setting [17]). Moreover, the results for the viability in assay [12] and in assay [13] were 89.7% (inactive) and 82.5% (inactive), respectively. Further, in assay [2], the Her2 level is 94% (inactive). Also, in assay [6] (H69AR cells + 2 uM doxorubicin), the differential viability (reversal) was -11.8% (inactive). Also, the values for the inhibition in assay [7], in assay [8] and in assay [14] were -4.03% (inactive), 1.8% (inactive) and 1.98% (inactive), respectively. Further, the values for the growth inhibition in [9] and in assay [10] were -9.91% (inactive) and 12.9% (inactive), respectively. Besides, in [11], the viability increase is -2.01% (inactive). For the same molecule, in [15], the RAM network inhibition was 6.08% (inactive).

With `Cn1cccc1Cc1nnc(SCC(=O)NCC2CCCO2)n1-c1ccc(F)cc1` (stereo not given), the viability in [1] was 97.5%; in assay [3], 97.5% (inactive); in assay [4], 106% (inactive); in [5], 91% (inactive); in [6] (setting [16]), 90.9%; in assay [6] (setting [17]), 91%. Besides, the figures for the viability in assay [12] and in assay [13] were 108% (inactive) and 94.7% (inactive), respectively. The Her2 level in assay [2] was 90% (inactive). Besides, the differential viability (reversal) in [6] (H69AR cells + 2 uM doxorubicin) is 0.18% (inactive). The figures for the inhibition in assay [7], in assay [8] and in [14] were -4.93% (inactive), -2.33% (inactive) and 0.02% (inactive), respectively. Besides, the figures for the growth inhibition in assay [9] and in assay [10] were -11.2% (inactive) and -5.59% (inactive), respectively. In addition, the viability increase in assay [11] was -1.1% (inactive). Also, in assay [15], the RAM network inhibition was 6.15% (inactive).

Turning to `CC(=O)Nc1ccc(N=Cc2ccc[nH]2)cc1`, the viability in assay [1] is 97.5%; in [3], 97.5% (inactive); in assay [4], 95.3% (inactive); in assay [5] it was 88.5% (inactive); in assay [6] (setting [16]), 90%; in [6] (setting [17]), 88.5%. The values for the viability in [12] and in [13] were 90.7% (inactive) and 92.8% (inactive), respectively. Also, the Her2 level in assay [2] is 87.5% (inactive). In addition, in assay [6] (H69AR cells + 2 uM doxorubicin), the differential viability (reversal) was -1.47% (inactive). In addition, the inhibition in assay [7] was 1.28% (inactive); in assay [8] it was -5.5% (inactive); in assay [14] it was 0.435% (inactive). The growth inhibition in assay [9] is -11.4% (inactive); in [10], -5.65% (inactive). The viability increase in [11] is -1.9% (inactive). For the same molecule, in assay [15], the RAM network inhibition was 3.68% (inactive).

Usually viability stands for a read-out of living cells in per cent, often relative to untreated cells. Usually inhibition stands for the change of the read-out against control, counted positive when it falls.
